Pf Dd2 growth: qHTS Primary assay for Inhibitors of Plasmodium falciparum Dd2 growth in vitro; 4.3% of 120,000 active; Potency, µM (titrated, usually from 28.9 µM), without a hit: top-dose activity, negative = inhibition, hits mostly inhibitors; P. falciparum Dd2 growth, SYBR Green, 72 h; AID 1347417, 2020; active = well fitted inhibition curve with a large enough effect;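 note: plate controls were DMSO vehicle for no effect and reference drug for full effect; nearly all actives have a fitted effect of over 65% in size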
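Infected erythrocytes (Dd2, 0.3% parasitemia, 2.5% hematocrit final) are added to compound in RPMI-1640/Albumax II medium, grown 72 h at 37C in low oxygen, then lysed with saponin/Triton-X containing SYBR Green and read by fluorescence.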
Numbers without * were called inactive; i = inactive; ! = a repeat was not active; [ ] = dose if it differs, or a comment. Only a selection was taken, and hits are over-represented in it overall. Potency is the fitted concentration of half-maximal effect.

SMILES	Pf Dd2 growth
CC[C@@H]1[C@@H](NC(=O)CC2Cc3ccccc3C2)[C@@H]2CCO[C@H]12	-3%
O=C(NCc1ccc(F)cc1)N1CC(c2nnc(-c3ccncc3)o2)C2(CCOCC2)C1 (configuration not stated)	-24%
Cn1ccc(C(=O)N[C@@H]2COCC[C@H]2Oc2ccc(CO)cc2)cc1=O	-7%
COc1cc(OC)c(NC(=O)C(C)n2c(=O)cc(-c3ccccc3)c3c(C)nn(C)c32)cc1Cl (configuration not stated)	10µM*
Nc1c(C(=O)Nc2ccccc2)sc2nc3c(cc12)CN(Cc1ccccc1)CC3	-12%
C#CCNC(=O)c1nc(-c2ccc(Cl)nc2)c2ccccn12	-26%
COc1ccccc1Nc1ncc2c(n1)CN(C(=O)c1cccc(O)c1)CCN2	-4%[44.1 µM]
COc1ccc(C(=O)N2CCCCCCN(C)C(=O)[C@@H]3CCC[C@@H]32)c(OC)n1	-2%
CCN1C(=O)Cc2ccccc2C1C(=O)NCc1cccc(F)c1 (configuration not stated)	-3%
CO[C@H]1[C@H](NC(=O)c2cc3ccccc3[nH]2)c2ccccc2C12CCNCC2	-5%
Cn1cc(-c2ccncc2)cc1C(=O)NCc1ccc(Cl)cc1	-23%
CC(C)NC(=O)c1ccc(-n2c(-c3ccccc3)cc3c2CCCCC3)cc1	-20%
Nc1nc(CCNC(=O)[C@H]2CNC[C@H](C(=O)N3CCOCC3)C2)cs1	-8%
CCOc1ccccc1NC(=O)N1CCC[C@H]1C(=O)N1CCCCCCNC(=O)CC1	-4%
CCOC(=O)C1=C(C)N=C2SC=C(CC(=O)NCCc3cccs3)N2C1c1ccccc1F (configuration not stated)	-10%
Cc1ccc(-c2cccc(CN3CCCC(c4nc5ccc(F)cc5c(=O)[nH]4)C3)c2)c(C)c1 (configuration not stated)	13µM*!
COc1ccc(CN2CCNc3cnc(Nc4cccnc4)cc3C2)cc1O	1%[44.1 µM]
O=C(C1CCC1)N1CCC(c2noc(-c3cnccn3)n2)C1 (configuration not stated)	i[5.79 µM]
CC(C)c1noc(C2CCCN(C(=O)NCCc3ccccc3)CCC(=O)NCC2)n1 (configuration not stated)	39%
COCc1noc([C@@H]2CN(S(=O)(=O)Cc3ccc(F)cc3)C[C@H]2C(N)=O)n1	9%
Cc1ccc(CN2CCC3(CC2)NC(=O)c2ccccc2O3)cc1	-4%[44.1 µM]
COc1ccc(C(=O)NC2CCN(c3cnn(CC4CC4)c(=O)c3)CC2)c(OC)c1	7.9µM*
Cc1cccc(Cn2c(SCc3ccc(C(=O)NCc4ccccc4F)cc3)nc3ccncc32)c1	11µM*
CS(=O)(=O)N1CCC(OC2CCN(C(=O)Nc3ccccc3C(F)(F)F)CC2)CC1	-14%
COc1ccccc1N1CCN(C(=O)c2ccc3c(c2)N(Cc2ccccc2)C(=O)c2ccccc2S3(=O)=O)CC1	7.1µM*
SMILES	Pf Dd2 growth
Cc1cc(C)cc(NC(=O)CN2C(=O)c3ccccc3Sc3ccc(C(=O)N4CCOCC4)cc32)c1	2%
CCOC(=O)c1ccc(NC(=O)CN2C(=O)C(C)(C)c3ccccc32)cc1	15%
O=C(Nc1ccc2oc(-c3ccccc3)nc2c1)C1CCN(c2cnn(Cc3ccccc3)c(=O)c2)C1 (configuration not stated)	2.5µM*
O=C1NCCOCCN(S(=O)(=O)c2cccc3nsnc23)[C@@H]2CCCC[C@H]12	-23%
Cc1ccc(-c2cc(-c3ccncc3)c3cncn3c2)cn1	-7%[44.1 µM]
Cc1ccc(-c2nc(C3CC(=O)OC34CCCC4)n(CC(=O)O)n2)o1 (configuration not stated)	2%
CCN(c1ccccc1)c1nnc(NC(=O)Nc2cccc(C(F)(F)F)c2)s1	-6%
Cc1ccc2c(c1)N1C(=O)OC[C@@H]1CCN(C(=O)CCC(=O)O)C2	19%[44.1 µM]
Cc1nc(NCCc2nc3ccccc3n2C)cc(C2CC(O)C2)n1 (configuration not stated)	-11%
Cc1ccc(NC(=O)N(Cc2ccc3c(c2)OCO3)C2CCN(Cc3ccccc3)CC2)cc1Cl	10µM*
O=C1CC2CCN(C(=O)c3ccccc3)CC2CCN1 (configuration not stated)	21%[44.1 µM]
COc1cccc(CN2CCCCCCN(C)C(=O)[C@@H]3CCC[C@@H]32)n1	2.5µM*
CN1CCN([C@H]2CCN(C(=O)c3ncc(F)cc3F)C[C@H]2CCCO)CC1	-21%
O=C(COc1cccc(-c2nnc3n2CCCC3)c1)NCc1ccccc1	i
COc1cc(OC)cc(OCc2nc3c(n2Cc2ccccc2)C(=O)N(Cc2cccc(Cl)c2)CCN3)c1	7.9µM*
Cc1cnc(C(=O)N2CCc3ccc(S(=O)(=O)Nc4cccnc4)cc3C2)cn1	-11%
COc1ccc(C2C(C(=O)Nc3ccccc3)=C(C)Nc3nc(SCC(=O)c4ccc(C)cc4)nn32)cc1 (configuration not stated)	30%
CCN1CCN(C(c2ccccc2F)c2c(O)cc(C)n(CCOC)c2=O)CC1 (configuration not stated)	i
COc1ccc(CC(=O)NCCc2csc(-c3cccc(C)c3)n2)cc1	13µM*
CCOc1ccc(NC(=O)CCn2c(-c3ccc(F)cc3)cc(C(C)=O)c2C)cc1	i
COc1ccc(C2Cn3cnc(C(=O)N4CCC(C(=O)Nc5ccc(C)cc5)CC4)c3CO2)cc1 (configuration not stated)	-20%
Cc1ccc(Cn2c(SCc3ccc(C(=O)NCCc4ccccc4)cc3)nc3ccncc32)cc1	6.3µM*
O=C1CC(c2ccccc2)N(Cc2ccc(F)c(F)c2)CCCCCN1 (configuration not stated)	10µM*
C=CCCC(CN1CCSCC1)Oc1ncc(CC)cn1 (configuration not stated)	-14%
COc1cc2c(cc1OC)C(CNC(=O)C1CCCC1)N(C(=O)Nc1cccc(C)c1)CC2 (configuration not stated)	11µM*
SMILES	Pf Dd2 growth
N#Cc1ccc(CN2CCCC3(Cc4ccccc4CNC3=O)C2)cc1 (configuration not stated)	-23%
COc1ccccc1C(=O)Nc1ccc(C(O)[C@H]2COCC(=O)N2)cc1 (some centres not stated)	-3%[44.1 µM]
CCS(=O)(=O)c1ncc(N(Cc2ccco2)Cc2ccccc2F)c(C(=O)Nc2cccc(Cl)c2)n1	4µM*
CC(C)c1noc(-c2cn(C3CCN(C(=O)c4ccc5c(c4)OCO5)C3)nn2)n1 (configuration not stated)	i
CCC(=O)N(C1CCOCC1)C1CCN(S(=O)(=O)c2cc(C)ccc2C)CC1	-17%
CCOc1ccc(Cn2c(CNS(=O)(=O)c3cccc(Cl)c3)nc3cccnc32)cc1	-8%
Cc1cc(Cl)ccc1C(=O)N1Cc2cnn(Cc3ccc(F)cc3)c2C1	-26%
COC(=O)c1ccc2c(c1)N(Cc1ccccc1)C(=O)c1ccccc1S2(=O)=O	56%
COc1ccc(NC(=O)c2cc3c(=O)n(C)c4ccccc4c3s2)cc1Cl	4%
COc1cccc(NC(=O)N2CCN3C(=O)N(Cc4ccc(C)cc4)C[C@H]3C2)c1	-4%[44.1 µM]
Cc1noc(-c2cn(C3CCCN(C(=O)c4ccc(F)cc4)C3)nn2)n1 (configuration not stated)	-1%
Cc1ccc(CN2CCC3(CC2)CN[S+](=O)([O-])c2ccccc2N3)cc1	5µM*
Cc1ccc(CN2CCC(CNc3nccc(-c4ccccn4)n3)CC2)o1	i
COc1ccc(C2C(C(=O)Nc3ccccc3)=C(C)Nc3nc(-c4ccccc4)nn32)c(OC)c1 (configuration not stated)	i
CN1C[C@@H](NC(=O)Nc2ccccc2)C[C@H]1c1nc(-c2cnccn2)no1	38%[44.1 µM]
Cc1ccccc1C(=O)N1CCN(c2cc(-c3ccccc3)[nH]n2)CC1	-15%
CC1(C)NC(=O)N(CC(=O)NC2CC(c3cc(=O)[nH]c(N)n3)C2)C1=O (configuration not stated)	-3%
CCOc1ccc(CC(=O)NC2CCN(c3cc(-c4ccccc4)[nH]n3)CC2)cc1	-5%
COc1ccccc1CC(=O)N1CCCN(CCc2ccccc2)c2ccccc21	7.9µM*

Compound activity (PubChem BioAssay)
